Data published in PubChem BioAssay (Tox21).
Records with an inconclusive call do not appear. Activity calls are given as the source filed them. Unless noted, calls come from the whole dose curve.

Tests used:
[1] = qHTS assay to identify small molecule agonists of the vitamin D receptor (VDR) signaling pathway - cell viability counter screen (AID 743224; active = well fitted curve in the direction sought with a large enough effect in the repeat runs; an effect the other way counts as inactive or inconclusive; note: series mostly up to about 63 µM; % is set by controls: 0 for no effect and ±100 for the full control effect; nearly all actives have a fitted effect of over 50% in size)
Procedure, shortened: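 Viability is measured in the same wells as the VDR-bla reporter assay: after 16 h compound treatment and 2 h substrate loading, CellTiter-Glo is added and luminescence read 30 min later.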

[2] = qHTS assay to identify small molecule antagonists of the vitamin D receptor (VDR) signaling pathway - cell viability counter screen (AID 743225; active = well fitted curve in the direction sought with a large enough effect in the repeat runs; an effect the other way counts as inactive or inconclusive; note: % is set by controls: 0 for no effect and ±100 for the full control effect; nearly all actives have a fitted effect of over 50% in size)
Procedure, shortened: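 HEK293T VDR-bla; cpd + 1a,25-(OH)2D3 3 nM final, 16 h 37C/5% CO2; B/G FRET substrate 2 h RT; then CellTiter-Glo 30 min RT, luminescence.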

[3] = qHTS assay to identify small molecule agonists of the NFkB signaling pathway (AID 1159509; active = well fitted curve in the direction sought with a large enough effect in the signal ratio in the repeat runs, not every such curve was filed as active; the % refers to the signal ratio; note: series mostly up to about 61 µM; % is set by controls: 0 for no effect and ±100 for the full control effect)
Procedure, shortened: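 ME-180 NFkB-bla, 2,000 cells/well, overnight plating; cpd pinned in DMSO, 5 h 37 C; B/G FRET substrate 1.5 h RT; ex 405, em 460/530 nm.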

[4] = qHTS assay to identify small molecule agonists of the NFkB signaling pathway - cell viability counter screen (AID 1159515); note: series mostly up to about 61 µM; % is set by controls: 0 for no effect and ±100 for the full control effect; nearly all actives have a fitted effect of over 55% in size
Procedure, shortened: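 Multiplexed viability readout: after the 5 hr compound exposure and 1.5 hr FRET substrate step, CellTiter-Glo reagent went into the same NFkB-bla ME-180 wells; ATP luminescence was measured after 30 min at room temperature.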

[5] = qHTS assay to identify small molecule agonists of the endoplasmic reticulum stress response signaling pathway (AID 1159516; active = well fitted activation curve with a large enough effect in the signal ratio in the repeat runs, not every such curve was filed as active; the % refers to the signal ratio; note: % is set by controls: 0 for no effect and ±100 for the full control effect)
Procedure, shortened: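 Tox21 10K library screened in quantitative HTS format on ESRE-bla HeLa cells, a beta-lactamase reporter under ER stress response element control; 5 hr treatment, FRET read.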

[6] = qHTS assay to identify small molecule agonists of the endoplasmic reticulum stress response signaling pathway - cell viability counter screen (AID 1159517); note: series mostly up to about 61 µM; % is set by controls: 0 for no effect and ±100 for the full control effect; nearly all actives have a fitted effect of over 50% in size
Procedure, shortened: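 CellTiter-Glo was added to wells already read for beta-lactamase FRET, and luminescence was recorded 30 min later. Cells: ESRE-bla HeLa, 1,500 per well, compound exposure 5 hr at 37 C.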

[7] = qHTS assay to identify small molecule antagonists of the retinoid-related orphan receptor gamma (ROR-gamma) signaling pathway - cell viability counter screen (AID 1159520; active = well fitted curve in the direction sought with a large enough effect in the repeat runs; an effect the other way counts as inactive or inconclusive; note: % is set by controls: 0 for no effect and ±100 for the full control effect; nearly all actives have a fitted effect of over 50% in size)
Procedure, shortened: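 Tet-on ROR gamma CHO cells (1,000/well) were plated 4 hr, given compounds in DMSO for 2 hr at 37 C, then induced with 1 uM final doxycycline for 16 hr. Viability was read as ATP by CellTiter-Glo luminescence after 30 min.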

[8] = biological target: Nuclear receptor ROR-gamma (Homo sapiens) (UniProt P51449); assay: qHTS assay to identify small molecule antagonists of the retinoid-related orphan receptor gamma (ROR-gamma) signaling pathway (AID 1159521; active = well fitted curve in the direction sought with a large enough effect in the repeat runs; an effect the other way counts as inactive or inconclusive)
Procedure, shortened: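 Cells were plated, rested 4 h at 37 C, exposed to compounds for 2 h, then given 1 uM final doxycycline hyclate to induce RORγ expression. After 16 h, ONE-Glo luminescence from the ROR response element reporter was measured.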

[9] = qHTS assay to identify small molecule agonists of the AP-1 signaling pathway - cell viability counter screen (AID 1159525); note: nearly all actives have a fitted effect of over 55% in size
Procedure, shortened: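 ME-180 AP-1-bla, 2500 cells/well, Opti-MEM + 0.5% dialyzed FBS; overnight 37 °C; cpd 15-pt titration, 5 h 37 °C; CellTiter-Glo 30 min RT; luminescence read; normalised to TOAB and DMSO controls.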

[10] = qHTS assay to identify small molecule agonists of the AP-1 signaling pathway (AID 1159526); note: % is set by controls: 0 for no effect and ±100 for the full control effect

CCCCCSCCCCC
inactive: Potency [1] | Potency [2] | outcome [3] | outcome [4] | outcome [5] | outcome [6] | outcome [7] | Potency [8] | Potency [9] | outcome [10]

CN1CCN(c2cc3c(cc2F)c(=O)c(C(=O)O)cn3-c2ccc(F)cc2)CC1
inactive: Potency [1] | outcome [3] | outcome [4] | outcome [5] | outcome [6] | outcome [7] | Potency [8] | Potency [9] | outcome [10]

CCCCOCCOCCOCc1cc2c(cc1CCC)OCO2
inactive: Potency [1] | Potency [2] | outcome [3] | outcome [4] | outcome [5] | outcome [6] | outcome [7] | Potency [8] | Potency [9] | outcome [10]

CN(C)CCCNCCCN(C)C
inactive: Potency [1] | outcome [3] | outcome [4] | outcome [5] | outcome [6] | outcome [7] | Potency [8] | Potency [9] | outcome [10]

CCC(C)S (configuration not stated)
inactive: activity change, negative = cytotoxicity [1] 8.62% [at 2.7 µM] | viability change, negative = cytotoxic [2] 1.2% [at 3.11 µM] | activation [3] 0.0323% [at 3.11 µM] | activity, negative = cytotoxic [4] 6.58% [at 3.12 µM] | activation [5] 2.07% [at 3.11 µM] | activity change, negative = cytotoxicity [6] 12.1% [at 3.11 µM] | activity, negative = cytotoxicity [7] -0.272% [at 3.27 µM] | activity change, negative = inhibition [8] 4.64% [at 3.27 µM] | viability change, negative = cytotoxic [9] 5.51% [at 2.72 µM] | activation [10] -2.17% [at 2.72 µM]

COc1c(N2C[C@@H]3CCCN[C@@H]3C2)c(F)cc2c(=O)c(C(=O)O)cn(C3CC3)c12
inactive: outcome [3] | outcome [4] | outcome [5] | outcome [6] | outcome [7] | Potency [8] | Potency [9] | outcome [10]

c1cnc(N2CCN(Cc3ccc4c(c3)OCO4)CC2)nc1
inactive: Potency [1] | outcome [3] | outcome [4] | outcome [5] | outcome [6] | outcome [7] | Potency [8] | Potency [9] | outcome [10]

O=C(O)CN(CCOCCOCCN(CC(=O)O)CC(=O)O)CC(=O)O
inactive: activity change, negative = cytotoxicity [1] 7.18% [at 0.55 µM] | viability change, negative = cytotoxic [2] 0.79% [at 0.628 µM] | activation [3] -0.0067% [at 0.628 µM] | activity, negative = cytotoxic [4] 7.66% [at 0.628 µM] | activation [5] 0.191% [at 0.628 µM] | activity change, negative = cytotoxicity [6] 11.3% [at 0.628 µM] | activity, negative = cytotoxicity [7] 0.0573% [at 0.349 µM] | activity change, negative = inhibition [8] 4.15% [at 0.35 µM] | viability change, negative = cytotoxic [9] -1.21% [at 0.29 µM] | activation [10] -6.2% [at 0.29 µM]

CCSC(=O)N(CC(C)C)CC(C)C
inactive: Potency [1] | Potency [2] | outcome [3] | outcome [4] | outcome [5] | outcome [6] | outcome [7] | Potency [8] | Potency [9] | outcome [10]

O=C(O)CCCl
inactive: Potency [1] | Potency [2] | outcome [3] | outcome [4] | outcome [5] | outcome [6] | outcome [7] | Potency [8] | Potency [9] | outcome [10]

Cn1cc(S(C)=O)c(=O)c2ccc(F)cc21 (configuration not stated)
inactive: Potency [1] | Potency [2] | outcome [3] | outcome [4] | outcome [5] | outcome [6] | outcome [7] | Potency [8] | Potency [9] | outcome [10]

CC/C=C\CCOC(C)=O
inactive: Potency [1] | Potency [2] | outcome [3] | outcome [4] | outcome [5] | outcome [6] | outcome [7] | Potency [8] | Potency [9] | outcome [10]

Nc1ccccc1S(=O)(=O)O
inactive: Potency [1] | outcome [3] | outcome [4] | outcome [5] | outcome [6] | outcome [7] | Potency [8] | Potency [9] | outcome [10]

CCn1ccnc1CC1COc2ccccc2O1 (configuration not stated)
inactive: Potency [1] | Potency [2] | outcome [3] | outcome [4] | outcome [5] | outcome [6] | outcome [7] | Potency [8] | Potency [9] | outcome [10]

CCC=O
inactive: Potency [1] | Potency [2] | outcome [3] | outcome [4] | outcome [5] | outcome [6] | outcome [7] | Potency [8] | Potency [9] | outcome [10]

CC(=O)OCC(CCn1cnc2cnc(N)nc21)COC(C)=O
inactive: Potency [1] | Potency [2] | outcome [3] | outcome [4] | outcome [5] | outcome [6] | outcome [7] | Potency [8] | Potency [9] | outcome [10]

CC(C)(O)C#CC(C)(C)O
inactive: Potency [1] | Potency [2] | outcome [3] | outcome [4] | outcome [5] | outcome [6] | outcome [7] | Potency [8] | Potency [9] | outcome [10]

CCS(=O)(=O)c1ccc(OC)c(C(=O)OC)c1
inactive: Potency [1] | Potency [2] | outcome [3] | outcome [4] | outcome [5] | outcome [6] | outcome [7] | Potency [8] | Potency [9] | outcome [10]

CCN(Cc1ccncc1)C(=O)C(CO)c1ccccc1 (configuration not stated)
inactive: Potency [1] | Potency [2] | outcome [3] | outcome [4] | outcome [5] | outcome [6] | outcome [7] | Potency [8] | Potency [9] | outcome [10]

NS(=O)(=O)c1cc(C(=O)O)cc(N2CCCC2)c1Oc1ccccc1
inactive: Potency [1] | Potency [2] | outcome [3] | outcome [4] | outcome [5] | outcome [6] | outcome [7] | Potency [8] | Potency [9] | outcome [10]

CC(C)OC(=O)c1ccccc1
inactive: Potency [1] | outcome [3] | outcome [4] | outcome [5] | outcome [6] | outcome [7] | Potency [8] | Potency [9] | outcome [10]

CCCCNC(=O)NCCCC
inactive: Potency [1] | outcome [3] | outcome [4] | outcome [5] | outcome [6] | outcome [7] | Potency [8] | Potency [9] | outcome [10]

COc1ccc2c(c1)c(CC(=O)OCC(=O)O)c(C)n2C(=O)c1ccc(Cl)cc1
inactive: Potency [1] | Potency [2] | outcome [3] | outcome [4] | outcome [5] | outcome [6] | outcome [7] | Potency [8] | Potency [9] | outcome [10]

CCO[Si](CCC1CCC2OC2C1)(OCC)OCC (configuration not stated)
inactive: Potency [1] | Potency [2] | outcome [3] | outcome [4] | outcome [5] | outcome [6] | outcome [7] | Potency [8] | Potency [9] | outcome [10]
